Reference: PubChem BioAssay (EPA / NIEHS)
Results filed as inconclusive are left out. Activity calls are given as the source filed them. How the source made its calls, unless noted: active means hit-call score of the fitted dose curve at least 0.9, where 1 is the maximum; inactive means score below 0.9.

Key:
[1] = target: Paired box protein Pax-6 (Homo sapiens) (UniProt P26367); assay: ATG_Pax6_CIS: Attagene CIS-FACTORIAL HepG2 Assay for human Paired Box 6 (PAX6) (AID 2282956); conditions: HepG2 CIS-FACTORIAL PAX6 reporter transcription, RNA readout; actives raise or lower the signal
Method in brief: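 Read-out is reporter transcript level, measured by RT-PCR with fluorescent primer extension and capillary electrophoresis after 24 h dosing of transfected HepG2 cells. Activity in either direction fitted relative to DMSO control.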

[2] = ATG_PXRE_CIS: Attagene CIS-FACTORIAL HepG2 Assay for human Pregnane X Receptor Element (PXRE) (AID 2282957); conditions: HepG2 Attagene CIS-FACTORIAL PXRE reporter, mRNA; actives raise or lower the signal
Method in brief: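 Reporter transcripts under endogenous PXR-responsive cis-regulation quantified from total RNA of transfected HepG2 cells 24 h post-dosing, via RT-PCR with fluorescent primer extension and capillary electrophoresis. Gain or loss of signal fitted against DMSO baseline.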

[3] = ATG_Sox_CIS: Attagene CIS-FACTORIAL HepG2 Assay for human SRY-box transcription factor (SOX) (AID 2282960); conditions: HepG2 Attagene cis-factorial SOX reporter, mRNA; actives raise or lower the signal
Method in brief: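 Cells were transfected with reporter constructs under cis-regulatory promoters, then exposed to chemicals for 24 h. Reporter transcripts were quantified by fluorescence after RT-PCR and capillary electrophoresis; activity was fitted in both directions against DMSO.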

[4] = target: Transcription factor Sp1 (Homo sapiens) (UniProt P08047); assay: ATG_Sp1_CIS: Attagene CIS-FACTORIAL HepG2 Assay for human Specificity Protein 1 (Sp1) (AID 2282961); conditions: HepG2 Sp1 cis-reporter transcription, actives raise or lower the signal
Method in brief: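 Measures mRNA induction of an Sp1-linked reporter in HepG2 cells 24 h post-dosing. Multiplexed reporters read by RT-PCR and capillary electrophoresis; DMSO serves as negative control and baseline.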

[5] = ATG_SREBP_CIS: Attagene CIS-FACTORIAL HepG2 Assay for human Sterol Regulatory Element Binding (SREBP) (AID 2282962); conditions: HepG2 Attagene cis-factorial SREBP reporter, mRNA; actives raise or lower the signal
Method in brief: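 Endogenous SREBP activity read as cis-element-driven reporter transcript in transiently transfected HepG2, 24 h post-dosing; quantified via RT-PCR plus capillary electrophoresis of fluorescent fragments. Gain or loss of signal fitted relative to DMSO baseline.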

[6] = target: Signal transducer and activator of transcription 3 (Homo sapiens) (UniProt P40763); assay: ATG_STAT3_CIS: Attagene CIS-FACTORIAL HepG2 Assay for human Signal Transducer and Activator of Transcription 3 (STAT3) (AID 2282963); conditions: HepG2, Attagene cis-factorial STAT3 reporter transcription; actives raise or lower the signal
Method in brief: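 Readout is reporter transcript quantified by RT-PCR and capillary electrophoresis, with 6-FAM primer extension and HpaI digestion. Total RNA is taken 24 h after dosing transiently transfected HepG2 carrying cis-regulated reporter units. Bidirectional fit against DMSO.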

[7] = ATG_TA_CIS: Attagene CIS-FACTORIAL HepG2 Assay for human TA Basal Promoter (AID 2282964); conditions: HepG2 Attagene CIS-factorial TA basal promoter reporter; actives raise or lower the signal
Method in brief: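 Read-out: fluorescent reporter-transcript fragments resolved by capillary electrophoresis after RT-PCR and HpaI digestion. Source: HepG2 cells carrying transiently transfected multi-reporter cis constructs, treated 24 h. Endpoint fitted bidirectionally relative to DMSO.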

[8] = ATG_TCF_b_cat_CIS: Attagene CIS-FACTORIAL HepG2 Assay for human T-Cell-Factor with beta-catenin (TCF/b-cat) (AID 2282965); conditions: HepG2 TCF/beta-catenin cis-reporter transcription, actives raise or lower the signal
Method in brief: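 Measured: reporter mRNA in HepG2 transiently transfected with cis-promoter reporter units, 24 h after chemical addition. Fitting was bidirectional, DMSO as negative control.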

[9] = ATG_TAL_CIS: Attagene CIS-FACTORIAL HepG2 Assay for human TAL Basal Promoter (AID 2282966); conditions: HepG2 Attagene cis-factorial TAL promoter reporter; actives raise or lower the signal;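 further: background control endpoint measuring basal TAL promoter reporter mRNA not a specific factor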
Method in brief: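 Background-control endpoint: basal TAL promoter reporter transcripts in transiently transfected HepG2, measured 24 h after dosing. Read-out by RT-PCR with fluorescent primer extension and capillary electrophoresis; gain or loss of signal fitted relative to DMSO.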

[10] = ATG_TGFb_CIS: Attagene CIS-FACTORIAL HepG2 Assay for human Transforming Growth Factor (TGF) (AID 2282967); conditions: HepG2 Attagene CIS TGFb reporter, mRNA transcription; actives raise or lower the signal
Method in brief: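 Transient MRTU transfection of HepG2 (FuGene 6). Dose 24 h. TriZol RNA, oligo(dT) RT, PCR, 6-FAM primer extension, HpaI cut, CE. Bidirectional fit, DMSO = baseline.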

[11] = ATG_VDRE_CIS: Attagene CIS-FACTORIAL HepG2 Assay for human Vitamin D Receptor Element (VDRE) (AID 2282968); conditions: HepG2 VDRE cis-reporter transcription, actives raise or lower the signal
Method in brief: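 Readout is VDRE-driven reporter mRNA reflecting endogenous factor activity in human HepG2 cells, sampled 24 h post-dose. Quantification used labelled RT-PCR products separated by capillary electrophoresis; bidirectional analysis relative to DMSO.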

[12] = target: Nuclear receptor subfamily 1 group I member 3 (Homo sapiens) (UniProt Q14994); assay: ATG_CAR_TRANS: Attagene TRANS-FACTORIAL HepG2 Assay for human Constitutive Androstane Receptor (CAR) (AID 2282969; active means hit-call score of the fitted dose curve at least 0.9, where 1 is the maximum;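 further: activators raise reporter mRNA above DMSO so AC50 marks induction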); conditions: HepG2 Attagene TRANS-FACTORIAL CAR reporter
Method in brief: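 Signal is reporter mRNA induction relative to DMSO, measured 24 h after dosing by RT-PCR with fluorescent primer extension and capillary electrophoresis. Human HepG2 liver cells carried transiently transfected chimeric NR-Gal4/GAL4-UAS reporter constructs.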

[13] = target: X-box-binding protein 1 (Homo sapiens) (UniProt P17861); assay: ATG_Xbp1_CIS: Attagene CIS-FACTORIAL HepG2 Assay for human X-box Binding Protein 1 (XBP1) (AID 2282972); conditions: HepG2 XBP1 cis-element reporter, Attagene multiplex; actives raise or lower the signal
Method in brief: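 Reporter transcripts were quantified by RT-PCR with fluorescent primer extension and capillary electrophoresis after 24 h chemical exposure. Cells: transiently transfected HepG2 carrying cis-regulated reporter constructs; data fitted bidirectionally relative to DMSO.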

[14] = ATG_M_19_TRANS: Attagene TRANS-FACTORIAL HepG2 Assay for M19 Transcription Factor (Internal Marker) (AID 2282974; active means hit-call score of the fitted dose curve at least 0.9, where 1 is the maximum); conditions: HepG2 Attagene TRANS-FACTORIAL M19 internal marker reporter
Method in brief: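 After transfection of HepG2 with GAL4-UAS-driven reporter constructs, cells are dosed for 24 h. Total RNA is reverse-transcribed, reporter sequences PCR-amplified and labelled, then HpaI-digested and sized by capillary electrophoresis.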

[15] = ATG_GAL4_TRANS: Attagene TRANS-FACTORIAL HepG2 Assay for GAL4 (Internal Marker) (AID 2282976; active means hit-call score of the fitted dose curve at least 0.9, where 1 is the maximum); conditions: HepG2 Attagene TRANS GAL4 internal marker reporter
Method in brief: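 In transfected human HepG2 liver cells dosed 24 h, GAL4 reporter mRNA serves as a baseline marker. Detection by RT-PCR with fluorescent capillary electrophoresis, activity fitted upward relative to DMSO.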

[16] = ATG_PPRE_CIS: Attagene CIS-FACTORIAL HepG2 Assay for human Peroxisome Proliferator-activated Response Element (PPRE) (AID 2282958); conditions: HepG2 PPRE cis-element reporter, Attagene transcription factor profiling; actives raise or lower the signal
Method in brief: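 Transcript-level reporter induction in transfected HepG2 cells after 24 h chemical exposure, quantified by fluorescence from RT-PCR products separated by capillary electrophoresis.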

[17] = ATG_RORE_CIS: Attagene CIS-FACTORIAL HepG2 Assay for human RAR-related Orphan Receptor Element (RORE) (AID 2282959); conditions: HepG2 Attagene cis-factorial RORE reporter, mRNA; actives raise or lower the signal
Method in brief: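 Multiplexed reporter assay measuring mRNA induction from a cis promoter element in transiently transfected HepG2 cells after 24 h treatment. Detection via RT-PCR and capillary electrophoresis fluorescence; DMSO serves as baseline.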

[18] = target: Steroid hormone receptor ERR1 (Homo sapiens) (UniProt P11474); assay: ATG_ERRa_TRANS: Attagene TRANS-FACTORIAL HepG2 Assay for human Estrogen-Related Receptor alpha (ERRa) (AID 2282971; active means hit-call score of the fitted dose curve at least 0.9, where 1 is the maximum); conditions: HepG2 Attagene TRANS reporter, ERRa transactivation
Method in brief: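 Reporter transcripts from ERRa-Gal4 chimera activity measured in transiently transfected human HepG2 cells 24 hours after dosing, using RT-PCR with 6-FAM primer extension, HpaI digestion and capillary electrophoresis; DMSO is baseline.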

[19] = target: Estrogen-related receptor gamma (Homo sapiens) (UniProt P62508); assay: ATG_ERRg_TRANS: Attagene TRANS-FACTORIAL HepG2 Assay for human Estrogen-Related Receptor gamma (ERRg) (AID 2282977; active means hit-call score of the fitted dose curve at least 0.9, where 1 is the maximum;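 further: hits increase reporter signal over DMSO so potencies reflect activators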); conditions: HepG2 Attagene TRANS reporter, ERRg transactivation
Method in brief: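 Induction of reporter transcripts through a chimeric NR-Gal4 protein is quantified in transfected human HepG2 liver cells after 24 h chemical exposure, using RT-PCR with capillary electrophoresis detection and DMSO as baseline.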

[20] = target: Estrogen receptor (Homo sapiens) (UniProt P03372); assay: ATG_ERa_TRANS: Attagene TRANS-FACTORIAL HepG2 Assay for human Estrogen Receptor alpha (ERa) (AID 2282970; active means hit-call score of the fitted dose curve at least 0.9, where 1 is the maximum); conditions: HepG2 Attagene TRANS ERa GAL4 reporter, mRNA
Method in brief: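 Reporter transcripts were measured 24 h after dosing by RT-PCR with fluorescent primer extension and capillary electrophoresis. The system is transiently transfected HepG2 expressing exogenous NR-Gal4 chimeras driving GAL4-UAS reporters; DMSO is the baseline.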

Measured: AC50

Sequence of Signal transducer and activator of transcription 3 (Homo sapiens) (P40763 whole entry, looked up): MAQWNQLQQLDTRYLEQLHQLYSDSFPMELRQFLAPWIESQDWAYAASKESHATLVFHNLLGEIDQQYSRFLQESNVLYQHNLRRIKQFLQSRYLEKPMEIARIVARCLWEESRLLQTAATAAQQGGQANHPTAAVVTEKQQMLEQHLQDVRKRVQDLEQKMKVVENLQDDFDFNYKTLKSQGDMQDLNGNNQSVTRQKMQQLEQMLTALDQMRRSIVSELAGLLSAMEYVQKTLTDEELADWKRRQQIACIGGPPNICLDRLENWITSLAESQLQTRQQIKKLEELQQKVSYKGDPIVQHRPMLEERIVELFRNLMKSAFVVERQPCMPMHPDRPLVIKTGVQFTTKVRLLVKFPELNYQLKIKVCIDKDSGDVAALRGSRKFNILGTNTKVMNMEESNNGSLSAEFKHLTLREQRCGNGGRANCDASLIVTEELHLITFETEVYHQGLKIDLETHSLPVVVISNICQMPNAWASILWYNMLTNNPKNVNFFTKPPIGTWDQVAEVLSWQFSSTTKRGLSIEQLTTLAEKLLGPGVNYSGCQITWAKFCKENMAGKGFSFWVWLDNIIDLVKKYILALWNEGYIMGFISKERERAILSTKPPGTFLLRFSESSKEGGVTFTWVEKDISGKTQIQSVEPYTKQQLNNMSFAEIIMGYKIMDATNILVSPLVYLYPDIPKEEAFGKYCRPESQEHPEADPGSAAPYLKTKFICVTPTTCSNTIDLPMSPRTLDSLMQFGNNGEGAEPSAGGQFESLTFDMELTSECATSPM
Sequence of Nuclear receptor subfamily 1 group I member 3 (Homo sapiens) (Q14994 whole entry, looked up, the tested form may be a part): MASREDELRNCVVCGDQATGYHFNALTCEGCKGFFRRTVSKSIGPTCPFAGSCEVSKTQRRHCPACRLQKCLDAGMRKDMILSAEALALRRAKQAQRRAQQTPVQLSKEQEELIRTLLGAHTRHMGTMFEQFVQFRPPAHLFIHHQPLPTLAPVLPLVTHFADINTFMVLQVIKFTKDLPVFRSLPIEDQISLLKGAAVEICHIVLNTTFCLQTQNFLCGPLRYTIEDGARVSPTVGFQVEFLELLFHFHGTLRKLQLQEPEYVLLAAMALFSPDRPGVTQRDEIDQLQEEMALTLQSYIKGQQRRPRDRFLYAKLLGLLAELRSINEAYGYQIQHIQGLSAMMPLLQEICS
Sequence of X-box-binding protein 1 (Homo sapiens) (P17861 whole entry, looked up): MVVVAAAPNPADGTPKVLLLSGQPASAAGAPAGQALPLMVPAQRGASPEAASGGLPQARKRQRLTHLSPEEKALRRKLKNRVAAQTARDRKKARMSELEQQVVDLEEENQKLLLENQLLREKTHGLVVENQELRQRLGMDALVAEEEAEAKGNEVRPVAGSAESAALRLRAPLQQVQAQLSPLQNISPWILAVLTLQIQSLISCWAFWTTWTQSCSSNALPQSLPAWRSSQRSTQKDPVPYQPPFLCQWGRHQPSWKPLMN
Sequence of Paired box protein Pax-6 (Homo sapiens) (P26367 whole entry, looked up): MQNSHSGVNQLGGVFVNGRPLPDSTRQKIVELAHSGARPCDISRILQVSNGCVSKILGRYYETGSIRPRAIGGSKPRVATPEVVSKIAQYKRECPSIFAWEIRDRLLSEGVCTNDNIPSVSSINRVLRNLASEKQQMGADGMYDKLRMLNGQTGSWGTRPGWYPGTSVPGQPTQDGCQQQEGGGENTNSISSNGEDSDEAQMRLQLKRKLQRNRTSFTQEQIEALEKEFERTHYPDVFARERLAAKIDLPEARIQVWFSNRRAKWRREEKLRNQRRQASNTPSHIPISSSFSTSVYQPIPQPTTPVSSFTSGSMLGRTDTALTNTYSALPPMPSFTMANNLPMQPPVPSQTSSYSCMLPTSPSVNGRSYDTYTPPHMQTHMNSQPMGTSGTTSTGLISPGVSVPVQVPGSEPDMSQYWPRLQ
Sequence of Transcription factor Sp1 (Homo sapiens) (P08047 whole entry, looked up): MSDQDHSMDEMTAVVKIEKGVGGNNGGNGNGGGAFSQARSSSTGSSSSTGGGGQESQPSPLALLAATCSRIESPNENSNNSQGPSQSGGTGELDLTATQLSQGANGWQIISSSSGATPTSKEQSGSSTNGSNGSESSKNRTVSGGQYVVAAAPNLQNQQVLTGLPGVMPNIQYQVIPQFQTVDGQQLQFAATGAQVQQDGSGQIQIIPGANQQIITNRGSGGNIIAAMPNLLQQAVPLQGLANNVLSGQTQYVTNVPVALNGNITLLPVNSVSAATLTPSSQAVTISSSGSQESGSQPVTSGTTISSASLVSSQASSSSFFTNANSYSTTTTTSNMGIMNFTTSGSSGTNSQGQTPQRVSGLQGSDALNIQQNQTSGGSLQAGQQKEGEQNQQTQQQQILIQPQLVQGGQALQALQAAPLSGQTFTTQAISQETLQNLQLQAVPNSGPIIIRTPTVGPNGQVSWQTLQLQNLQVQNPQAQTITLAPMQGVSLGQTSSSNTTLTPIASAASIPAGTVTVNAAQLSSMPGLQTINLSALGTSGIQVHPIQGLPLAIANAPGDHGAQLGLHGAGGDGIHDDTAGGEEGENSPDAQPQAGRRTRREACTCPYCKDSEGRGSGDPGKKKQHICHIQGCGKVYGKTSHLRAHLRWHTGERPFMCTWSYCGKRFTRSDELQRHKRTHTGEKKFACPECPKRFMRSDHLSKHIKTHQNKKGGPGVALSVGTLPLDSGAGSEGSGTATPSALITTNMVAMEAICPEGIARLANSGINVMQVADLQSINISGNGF
Sequence of Steroid hormone receptor ERR1 (Homo sapiens) (P11474 whole entry, looked up, the tested form may be a part): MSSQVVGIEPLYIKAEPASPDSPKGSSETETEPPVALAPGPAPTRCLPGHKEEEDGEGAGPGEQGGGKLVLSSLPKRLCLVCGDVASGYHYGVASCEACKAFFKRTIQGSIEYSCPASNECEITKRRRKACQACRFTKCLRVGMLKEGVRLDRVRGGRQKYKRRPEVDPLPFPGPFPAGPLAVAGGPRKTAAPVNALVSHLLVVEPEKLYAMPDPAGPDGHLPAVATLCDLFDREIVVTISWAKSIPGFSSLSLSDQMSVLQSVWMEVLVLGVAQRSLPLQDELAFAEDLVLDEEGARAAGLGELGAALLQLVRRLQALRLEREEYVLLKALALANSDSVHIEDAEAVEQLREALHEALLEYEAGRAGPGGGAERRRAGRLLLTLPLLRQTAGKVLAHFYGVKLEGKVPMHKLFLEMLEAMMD
Sequence of Estrogen-related receptor gamma (Homo sapiens) (P62508 whole entry, looked up, the tested form may be a part): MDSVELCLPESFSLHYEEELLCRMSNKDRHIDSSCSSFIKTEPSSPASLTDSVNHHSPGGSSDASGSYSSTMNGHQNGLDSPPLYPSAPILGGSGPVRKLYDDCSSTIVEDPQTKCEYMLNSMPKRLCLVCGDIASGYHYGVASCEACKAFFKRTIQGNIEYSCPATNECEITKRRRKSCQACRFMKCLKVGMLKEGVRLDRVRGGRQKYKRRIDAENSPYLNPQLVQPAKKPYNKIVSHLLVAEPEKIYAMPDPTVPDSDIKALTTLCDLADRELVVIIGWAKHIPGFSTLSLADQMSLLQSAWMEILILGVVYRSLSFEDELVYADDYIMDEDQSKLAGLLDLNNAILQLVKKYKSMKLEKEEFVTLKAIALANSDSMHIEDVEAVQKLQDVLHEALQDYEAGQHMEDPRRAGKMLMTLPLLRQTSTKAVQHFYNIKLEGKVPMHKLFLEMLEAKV
Sequence of Estrogen receptor (Homo sapiens) (P03372 whole entry, looked up, the tested form may be a part): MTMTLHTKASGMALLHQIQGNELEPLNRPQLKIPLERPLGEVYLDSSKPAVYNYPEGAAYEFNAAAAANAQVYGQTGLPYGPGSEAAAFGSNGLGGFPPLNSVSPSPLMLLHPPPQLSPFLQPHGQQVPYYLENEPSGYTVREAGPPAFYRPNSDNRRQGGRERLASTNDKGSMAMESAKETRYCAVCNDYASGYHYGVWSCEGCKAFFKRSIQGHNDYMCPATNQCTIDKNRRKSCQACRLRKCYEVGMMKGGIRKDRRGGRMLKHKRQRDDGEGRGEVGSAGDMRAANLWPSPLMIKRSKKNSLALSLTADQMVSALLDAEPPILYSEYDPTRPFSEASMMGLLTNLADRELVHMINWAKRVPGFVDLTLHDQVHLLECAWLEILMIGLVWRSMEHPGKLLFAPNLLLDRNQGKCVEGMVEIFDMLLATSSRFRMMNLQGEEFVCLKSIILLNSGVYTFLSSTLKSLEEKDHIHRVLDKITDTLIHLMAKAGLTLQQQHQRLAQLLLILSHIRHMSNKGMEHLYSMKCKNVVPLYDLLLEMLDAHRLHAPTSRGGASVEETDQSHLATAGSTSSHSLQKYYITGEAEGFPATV

CCCOCCO
not listed: [16] | [17] | [18] | [19] | [20]
inactive: all other assays above

O=C(O)c1cccnc1C(=O)O
not listed: [11] | [12] | [15] | [16] | [17] | [18] | [19] | [20]
inactive: all other assays above

CCCCCCCCCCCC(=O)OC[C@@H](O)[C@H]1OC[C@H](O)[C@H]1O
not listed: [2] | [12] | [20]
inactive: all other assays above

CCCCCCCC(=O)OCC(O)CO (configuration not stated)
not listed: [11] | [15] | [16] | [17] | [19] | [20]
inactive: all other assays above

C=CCN(CC=C)CC=C
inactive: [1] | [2] | [17] | [4] | [5] | [6] | [8] | [9] | [11] | [15]

CCOC(=O)c1ccc(N)cc1
active: [2] 27 µM
not listed: [9] | [12] | [16] | [17] | [18] | [19] | [20]
inactive: all other assays above

Oc1ccc2cc(SSc3ccc4cc(O)ccc4c3)ccc2c1
inactive: [3] | [6] | [8] | [9] | [12] | [15]
active: [1] 27.1 µM | [2] 6.48 µM | [4] 75.2 µM | [5] 8.33 µM | [7] 26.6 µM | [11] 27.6 µM | [13] 40.2 µM

Nc1c(S(=O)(=O)O)cc(Br)c2c1C(=O)c1ccccc1C2=O
active: [2] 22.4 µM | [7] 100 µM | [11] 72.4 µM
inactive: [1] | [3] | [4] | [6] | [8] | [9] | [10] | [20] | [13]

COC(=O)c1cccnc1
not listed: [3] | [8] | [12] | [16] | [17] | [20]
inactive: all other assays above

CCc1ncc(C)[nH]1
not listed: [2] | [12] | [14] | [15] | [18] | [19] | [20]
inactive: all other assays above

O=P(O)(O)O
not listed: [12] | [16] | [17] | [18] | [19] | [20]
inactive: all other assays above
